TEAD-YAP block: TEAD-YAP interaction inhibition | HEK-TIYL cells, TEAD-Gal4/YAP UAS-luciferase luminescence | inhibition, % at 9.12 µM | 640,000 tested, 1.4% active | AID 1259422; in the data active = inhibition above about 32%
GPR151 ag: human GPR151 activation. Q8TDV0. PathHunter beta-arrestin GPR151 cells, luminescence. activation, % at 11.2 µM. 650,000 tested, 1% active; in the data active = activation above about 4.9%
Target sequence (Q8TDV0 whole entry, looked up): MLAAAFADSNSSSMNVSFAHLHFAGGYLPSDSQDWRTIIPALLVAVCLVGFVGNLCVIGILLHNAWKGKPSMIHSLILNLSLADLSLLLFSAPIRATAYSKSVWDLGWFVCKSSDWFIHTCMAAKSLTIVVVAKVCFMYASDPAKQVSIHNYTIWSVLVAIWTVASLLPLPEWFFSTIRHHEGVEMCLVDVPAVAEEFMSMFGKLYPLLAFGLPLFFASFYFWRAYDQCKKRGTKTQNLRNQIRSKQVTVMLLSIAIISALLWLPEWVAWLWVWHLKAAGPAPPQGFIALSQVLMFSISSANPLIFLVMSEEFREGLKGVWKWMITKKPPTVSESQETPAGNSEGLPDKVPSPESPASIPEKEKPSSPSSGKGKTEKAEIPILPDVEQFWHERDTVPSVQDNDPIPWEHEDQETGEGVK
MITF primary: blocks human microphthalmia-associated transcription factor. AlphaScreen MITF homodimerization, bead proximity signal. inhibition, % at 2.6 µM. 650,000 tested, 0.91% active. AID 1259374; in the data active = inhibition above about 50%
FBW7 act: human FBW7 E3 ligase activation, primary screen; Q969H0; AlphaScreen FBW7–phospho-cyclin E peptide binding, activator screen; normalized activity (activation), % at 26.1 µM; 650,000 tested, 0.13% active; AID 1259310; in the data active = normalized activity above about 1.9%;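 note: purified mutant Fbw7 with reduced substrate affinity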
Hits are given with their value; . = inactive. Only some compounds are listed: those with a hit (about 3.5% of all), similar ones and a draw of the others.

SMILES	TEAD-YAP block	GPR151 ag	MITF primary	FBW7 act
Cc1cc(OCC(=O)Nc2ccccn2)ccc1Cl	63.5	.	.	.
Cc1cccc(Cn2cc(SCC(=O)NCc3ccco3)c3ccccc32)c1	36	.	.	.
CCOc1cc(C2C(C#N)=C(N)Oc3cc4c(cc32)OCO4)cc(Br)c1OC (centres undefined)	56.9	.	.	.
COc1ccccc1CN1CCN(C(=O)c2cccc(F)c2)CC1	.	.	.	.
CC(C)C(=O)Nc1ccc(NC(=O)C(C)C)nc1	.	.	.	.
COc1ccc(C2=NOC(C(=O)N3CCOCC3)C2)cc1 (centres undefined)	.	.	.	.
COc1ccc(/C=C/C(=O)Nc2scc(-c3ccc(Br)cc3)c2C(=O)O)cc1	62.5	.	.	.
c1ccc(CCNc2nccn3c(-c4ccoc4)cnc23)nc1	.	.	.	.
COC(=O)c1ccc2c(c1)sc1nc(-c3ccccc3)cn12	65	.	.	.
COc1ccc(NC(=O)N2CCC3(CC2)OCc2ccccc2O3)cc1	.	.	.	.
CCn1c(-c2ccc(Cl)cc2)csc1=Nc1ccccc1	.	.	.	.
CCNC(=O)N1c2ccc(OCC)cc2C(C)=CC1(C)C	.	.	.	.
N#CC1=C(N)Oc2cc(N)ccc2C1c1cccc(Cl)c1 (centres undefined)	.	.	.	.
COc1cccc(OC)c1C(=O)Nc1ccc(I)cc1Cl	.	.	.	.
FC(F)(F)c1cccc(CN2CCSCC2)c1	.	.	.	.
CN1C(=O)C(=Cc2cccc(OCc3ccc(F)cc3)c2)C(=O)N(C)C1=S	.	.	.	.
CCNc1nc(NCC)n2c(SCC(=O)Nc3ccc(C)cc3C)nnc2n1	.	.	.	.
Cc1nc2ccc3nc(NC(=O)c4ccc(N5C(=O)CCC5=O)cc4)sc3c2s1	.	.	.	.
Cc1csc(NC(=O)CSc2nnc(-c3ccccc3O)n2-c2ccccc2)n1	56.6	.	.	.
CCOC(=O)CSc1nc(C2CC2)nc2sc(C)c(C)c12	.	.	.	.
Cc1cc(Sc2cc(C)nc3nc(C)nn23)n2nc(C)nc2n1	.	.	.	.
C/C(=N/NC(=O)c1ccccn1)c1cccs1	66	.	.	.
COc1ccc(C2CC(c3c(-c4ccccc4)c4cc(Br)ccc4[nH]c3=O)=NN2C(C)=O)cc1 (centres undefined)	.	.	.	.
COc1cccc(/C=N/NC(=O)c2ccccc2O)c1O	77	.	.	.
Oc1c(C(Nc2nccs2)c2ccccn2)ccc2cccnc12 (centres undefined)	76	.	.	.
SMILES	TEAD-YAP block	GPR151 ag	MITF primary	FBW7 act
Cc1noc(-c2ccc(NC(=O)c3cccnc3)cc2)n1	43	.	.	.
CN1CCN(C(CNS(=O)(=O)c2ccc(Cl)cc2)c2ccc3c(c2)OCO3)CC1 (centres undefined)	.	.	.	2.4
CC(C)Oc1ccc(C(=O)Nc2nc(-c3ccc(F)cc3F)cs2)cc1	38	.	.	.
O=C(CSc1nnnn1-c1cccc(F)c1)c1ccc2c(c1)OCCO2	78	.	.	.
Cc1ccccc1-c1nc2c(=O)n(C)c(=O)nc-2n(C)n1	90.6	.	.	.
Cc1ccnc(NC(c2ccncc2)c2ccc3cccnc3c2O)c1 (centres undefined)	79	.	113	.
OCCNc1nc(Nc2ccccn2)nc2c1ncn2-c1ccsc1	69	.	.	.
O=C(O)c1cccc(COc2ccc(I)cc2)c1	65.4	.	.	.
O=C(Nc1ccc2oc(-c3cccc4c(Br)cccc34)nc2c1)c1ccc([N+](=O)[O-])cc1	.	.	.	.
CCN(CC)c1nc(Nc2ccc(N3CCOCC3)cc2)nc(Nc2nccc3ccccc23)n1	.	.	.	.
COc1ccc(Cc2nnc(C3CCN(C(=O)Cn4cnc5ccccc54)CC3)s2)cc1	53.8	.	.	.
Cc1ccc(NC(=O)c2sc3nc(N)c(C#N)cc3c2N)cc1F	.	.	.	22
C=CCNC(=O)C1CCN(C(=O)Nc2ccccc2)CC1	.	.	.	.
OCC1CCN(C2CCCN(Cc3cccc(Cl)c3)C2)CC1 (centres undefined)	.	.	.	.
O=C1c2ccccc2C(=O)N1c1cccc(Oc2ccccc2)c1	.	.	.	.
Cc1cc(C)cc(NC(=O)C(C)N2C(=O)c3ccccc3C2=O)c1 (centres undefined)	.	.	.	.
CC(NC(=O)c1cnn2c(C(F)(F)F)cc(-c3ccccc3)nc12)c1ccccc1 (centres undefined)	.	.	.	.
Cc1ccc(C)c(-c2csc(NC(=O)c3ccc(S(=O)(=O)N4CCOCC4)cc3)n2)c1	42	.	.	.
COc1ccc(Cl)c2sc(NC(=O)c3ccco3)nc12	.	.	.	2.1
COc1ccc(CN2CCCC(C(=O)NN)C2)cc1 (centres undefined)	.	.	.	.
COc1ccc(S(=O)(=O)N2CCCC2)cc1Cl	.	.	.	.
Cc1nc2c(ccc3nc(NC(=O)C4=COCCO4)sc32)s1	79	.	.	.
Cc1ccc2c(c1)Cc1nc3ccccc3nc1-2	65	.	.	.
CCOc1ccc2c(c1)N(S(=O)(=O)c1ccc(NC(C)=O)cc1)C(C)(C)C=C2C	73	.	.	.
Cn1nnnc1SCc1cnc(-c2ccccc2)s1	.	.	.	.
SMILES	TEAD-YAP block	GPR151 ag	MITF primary	FBW7 act
Cc1ccc(NC(=O)N(Cc2cc3cc4c(cc3[nH]c2=O)OCCO4)CC2CCCO2)cc1 (centres undefined)	55	.	.	.
Cc1ccc(N(CC(=O)O)S(=O)(=O)c2cccnc2)cc1	.	.	.	.
COc1ccc(CCNC(=O)CSc2nc3ccccc3c(=O)n2C2CCCC2)cc1OC	.	.	.	.
COc1ccc(C2=NN(C(=O)c3cc(OC)c(OC)c(OC)c3)C(c3cccc([N+](=O)[O-])c3)C2)cc1OC (centres undefined)	37	.	.	.
COc1ccc(Cc2cnc(NC(=O)/C=C/c3ccccc3)s2)cc1	56.1	.	.	.
CCOC(=O)c1sc2nc(SCc3cccc([N+](=O)[O-])c3)n(CCC3=CCCCC3)c(=O)c2c1C	.	.	.	.
Cc1ccc(C)c(NC(=O)C2CC3c4ccccc4C2c2ccccc23)c1 (centres undefined)	.	.	.	2.0
Cc1ccc(S(=O)(=O)N2CCCCC2CCNC(=O)C(=O)NC2CCCC2)cc1 (centres undefined)	.	.	.	.
O=S(=O)(NCc1ccco1)c1ccc(Oc2ccc(S(=O)(=O)NCc3ccco3)cc2)cc1	48.0	.	.	.
Cc1cnc(NC(=O)CSc2nnc3c(n2)[nH]c2ccc(F)cc23)s1	.	.	.	.
CCOc1ccc(CSc2n[nH]c(CC)n2)cc1	.	.	.	.
CCOC(=O)CNC(=O)c1ccc(OC)c(I)c1	.	.	.	.

High-throughput results as filed in PubChem.
